This passage reports z-score results from PubChem BioAssay.

This assay is described as follows: adipocyte viability effects, profiling panel, cell-based, 3T3-L1 adipocytes, calcein-AM fluorescence, 48 h, basal (AID 1163). Further: test concentration not given here. Particulars: 3T3-L1 adipocytes viability, higher = more signal.
With `COC(=O)[C@@]1(Cc2ccccc2)[C@H]2c3cc(C(=O)N(C)C)n(Cc4c(CO)[nH]cc(C)c4=O)c3C[C@H]2CN1C(=O)c1ccccc1`, the z-score is -0.284.
With `CN(C)C(=O)[C@]1(CCS(=O)(=O)c2ccccc2)N=C(c2ccc(OCCCO)cc2)O[C@@H]1c1ccccc1N=[N+]=[N-]`, the z-score is 0.503.
With `CCCCCCc1nc(-c2cc(C)c(OC)c(C)c2)c(C)c2c1[Si](C(C)C)(C(C)C)OC2`, the z-score was 1.66.
As for `CC(C)C[C@@H]1NC(=O)[C@@H]2C[C@H](C(=O)NCCCCCN)[C@H](c3ccc(O)cc3)N2C1=O`, the z-score was 0.484.
Regarding `C[C@H]1NC(=O)[C@@]23C(=O)N[C@@H](Cc4ccccc4)C2[C@H](C)[C@@]2(C)O[C@H]2C3/C=C/C/C=C\CNC(=O)[C@H](Cc2ccccc2)NC1=O` (stereo partly specified), the z-score is 0.76.
The figure for `C=CC[C@]1(C(=O)NCCN2CCOCC2)N=C(c2ccc(OCCCO)cc2)O[C@H]1c1ccccc1CN=[N+]=[N-]` is 0.885; for `O=C1O[C@H](c2ccccc2)[C@H](c2ccccc2)N2[C@H]1[C@@H](C(=O)Nc1nc3ccccc3s1)[C@]1(C(=O)Nc3ccccc31)[C@H]2c1ccc(OCCO)cc1` it is 0.0354; for `CN1C(=O)C2C=CC(C(O)c3cccc(O)c3)N(Nc3ccccc3)C2C1=O` (stereo unspecified) it is -0.58.
In the case of `C=C(COC)/C(=C/C[C@H](OC(=O)c1ccncc1)c1ccccc1OCCO)c1cnc2ccccc2c1`, the z-score is 0.688.
Consider `[N-]=[N+]=Nc1ccccc1[C@@H]1OC(c2ccc(OCCCO)cc2)=N[C@]1(Cc1ccccc1)C(=O)NCC(O)CO` (stereo partly specified), for which the z-score was 0.509.
For `CCOc1cc(C(O)C2C=CC3C(=O)N(C)C(=O)C3N2Nc2ccccc2)ccc1O` (stereo unspecified), the z-score is -0.0778.
